Screens (PubChem)
F508del corr: F508del CFTR correction, initial screen, CFBE line, single point | activity (quench increase), % at 7.58 µM | 350,000 tested, 0.36% active | AID 720511, 2013 | CFBE cells, YFP halide quenching; stimulated with forskolin plus potentiator P3; % fluorescence drop versus neutral controls;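 active = mean added fluorescence quench of at least 8% versus neutral control, with both replicates also reaching 8%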;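 note: cells transiently co-express mutant CFTR-F508del with the halide-sensitive YFP; corrector assay measuring rescue of mutant channel to the surface after 24 h compound exposure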
rRNA inh HTS: reduced GFP signal of wild-type E. coli, primary screen, bacterial rRNA inhibitor project, GFP/RFP fluorescence, OD600, single point; E. coli WT GFP vs humanized-ribosome RFP mutants, 24 h; stronger effect = lower value; DMSO median 0, no signal -100; AID 720706, 2013; GFP signal change (wild-type ribosome), % (concentration not given with the values); 350,000 tested, 1.6% active;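 active = significant combined selectivity score with lowered wild-type GFP, culture density cut under 30%, mutant RFP and density less affected; inactive = any of these conditions unmet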
ARNT-TACC3 inh: disruptors of ARNT/TACC3 protein interaction, primary screen, biochemical, AlphaScreen, single concentration; 390,000 tested, 0.66% active; AID 623870, 2012; Transforming acidic coiled-coil-containing protein 3 (Homo sapiens), Q9Y6A5; AlphaScreen His-ARNT PAS-B/GST-TACC3 binding, luminescence; TACC3 fragment carries E629A point mutation; inhibition, % at 9.99 µM;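 active = mean inhibition of replicates at least 50% and at least half of replicates each reaching 50%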;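 note: 0% = complete ARNT plus TACC3 wells and 100% = ARNT alone without TACC3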
PvdQ acylase: P. aeruginosa PvdQ acylase inhibitors, primary screen, biochemical, fluorescence, plate reader and imaging, single point. PvdQ acylase [Pseudomonas aeruginosa LESB58]. purified PvdQ acylase. inhibition, % at 10 µM. 340,000 tested, 0.063% active. AID 488965, 2010; in the data active = inhibition above about 30%, passing the limit was not always enough;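 note: 0% = vehicle neutral wells and 100% = reference inhibitor wells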
ERAP1 HTS inh: human ERAP1 aminopeptidase inhibitors, primary screen, biochemical, single point, plate reader; 340,000 tested, 0.15% active; recombinant ERAP1, Leu-AMC fluorescence, 60 min; inhibition, % at 10.7 µM; AID 652197, 2013; Endoplasmic reticulum aminopeptidase 1 (Homo sapiens), Q9NZ08;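 active = mean replicate inhibition of at least 30%, or all replicates individually reaching that 30% level; inactive = mean below 30% and not every replicate reaching it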;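 note: 0% = neutral control wells and 100% = L-leucinethiol positive control wells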
Target sequence (Q9NZ08 whole entry, looked up): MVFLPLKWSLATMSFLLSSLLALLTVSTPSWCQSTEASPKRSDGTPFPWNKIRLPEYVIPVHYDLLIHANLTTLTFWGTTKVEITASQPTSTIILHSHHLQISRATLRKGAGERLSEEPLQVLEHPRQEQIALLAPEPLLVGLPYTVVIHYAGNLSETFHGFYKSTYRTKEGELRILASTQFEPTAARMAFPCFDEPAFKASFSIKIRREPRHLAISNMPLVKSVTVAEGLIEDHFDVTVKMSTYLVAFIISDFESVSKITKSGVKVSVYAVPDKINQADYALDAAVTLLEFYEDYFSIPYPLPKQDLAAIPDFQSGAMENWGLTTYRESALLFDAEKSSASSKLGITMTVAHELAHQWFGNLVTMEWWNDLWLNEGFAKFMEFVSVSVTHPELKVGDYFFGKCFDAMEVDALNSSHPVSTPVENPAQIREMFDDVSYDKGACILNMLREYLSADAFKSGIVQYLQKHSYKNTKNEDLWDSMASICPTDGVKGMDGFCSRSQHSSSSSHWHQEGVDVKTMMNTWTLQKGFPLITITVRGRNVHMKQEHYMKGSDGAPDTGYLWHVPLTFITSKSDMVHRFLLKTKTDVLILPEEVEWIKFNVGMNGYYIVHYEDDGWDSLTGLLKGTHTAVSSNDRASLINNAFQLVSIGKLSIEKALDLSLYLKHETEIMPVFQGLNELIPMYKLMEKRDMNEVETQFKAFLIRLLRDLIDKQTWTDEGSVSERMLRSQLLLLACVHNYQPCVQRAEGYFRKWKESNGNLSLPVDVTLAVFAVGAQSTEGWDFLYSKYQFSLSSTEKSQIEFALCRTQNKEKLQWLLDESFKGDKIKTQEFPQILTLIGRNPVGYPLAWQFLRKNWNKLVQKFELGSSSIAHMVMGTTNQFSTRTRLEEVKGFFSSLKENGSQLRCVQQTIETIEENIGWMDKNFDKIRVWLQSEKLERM
An asterisk follows results filed as active. Shown are actives, neighbours in structure and some others; about 2.1% of the full set was active somewhere.

O=C(COc1ccccc1Br)c1ccc(O)cc1O was read as F508del corr -1.8, rRNA inh HTS -42.4*, ARNT-TACC3 inh -2.1, PvdQ acylase -11.0 and ERAP1 HTS inh 3.0.
Cc1ccc(NC(=S)N=Nc2c(O)[nH]c3ccccc23)cc1 was read as F508del corr 3.2, rRNA inh HTS 5.3, ARNT-TACC3 inh -5.4, PvdQ acylase 6.5 and ERAP1 HTS inh 0.8.
Screening Cc1ccc(C)c(NC2=C(Cl)C(=O)OC2OC(=O)c2ccco2)c1 (stereo not given) returned F508del corr -0.3, rRNA inh HTS -27.5*, ARNT-TACC3 inh -3.4, PvdQ acylase -7.8 and ERAP1 HTS inh 12.8.
Screening Nc1ccn([C@@H]2O[C@H](CO)[C@@H](O)[C@@H]2O)c(=O)n1 returned F508del corr 19.3*, ARNT-TACC3 inh -2.3, PvdQ acylase -7.7 and ERAP1 HTS inh -0.3.
`O=[N+]([O-])c1cc(/C=N/N/C(=N/c2ccccn2)c2ccccn2)ccc1O` gave F508del corr 3.7, rRNA inh HTS 4.2, ARNT-TACC3 inh 65.9*, PvdQ acylase -7.8 and ERAP1 HTS inh 5.7.
O=C(C1CC1)N1CCCCN2[C@@H](CO)[C@H](c3ccc(C#CC4CC4)cc3)[C@@H]2C1 was read as F508del corr 0.7, ARNT-TACC3 inh 6.0 and ERAP1 HTS inh -0.9.
`COc1ccc(/C=C/C(=O)N2CCN(c3ccccn3)CC2)cc1` gave F508del corr 0.2, rRNA inh HTS -22.6*, ARNT-TACC3 inh 0.8, PvdQ acylase 0.6 and ERAP1 HTS inh -2.2.
CCCC(=O)Nc1ccc2c(c1)OC[C@@H](C)N(C(=O)C1CCCC1)C[C@@H](C)[C@H](OC)CN(C)C2=O was read as F508del corr -4.9, rRNA inh HTS 1.4, ARNT-TACC3 inh -2.1 and ERAP1 HTS inh -1.2.
C[C@@H]1CN([C@H](C)CO)C(=O)c2cc(NS(=O)(=O)c3ccccc3)ccc2O[C@H]1CN(C)S(=O)(=O)c1ccc(F)cc1 was read as F508del corr -2.6 and rRNA inh HTS -4.4.
`COC(=O)[C@]12CCCCC=C1N(Cc1ccccc1)C(=O)[C@H](CC(=O)N1CCCCC1)C2` gave F508del corr -2.0 and rRNA inh HTS -25.9*.
For O=C(OCc1cn([C@H]2CN(Cc3cccs3)[C@@H](c3ccc(Cl)cc3)C[C@@H]2O)nn1)c1ccccc1 the results were F508del corr -1.6, rRNA inh HTS 13.9 and ERAP1 HTS inh 0.2.
Screening Cc1ccc(C)c(S(=O)(=O)Nc2ccc(S(=O)(=O)Nc3ncccn3)cc2)c1 returned F508del corr 0.6, rRNA inh HTS -5.8, ARNT-TACC3 inh -3.7, PvdQ acylase -17.0 and ERAP1 HTS inh -2.7.
`CCOC(=O)/C(=C\C=C1/Sc2cc(OCC)c(OCC)cc2N1CC)C(C)=O` gave ARNT-TACC3 inh 50.5* and PvdQ acylase -3.3.
Cc1ccc(S(=O)(=O)NCCC(=O)OCC(=O)Nc2cccc(Cl)c2)cc1 was read as F508del corr 0.6, ARNT-TACC3 inh 6.4, PvdQ acylase -18.3 and ERAP1 HTS inh -3.4.
CC1(C)NC(=O)N(CC(O)COc2ccccc2-c2ccccc2)C1=O (stereo not given) was read as ARNT-TACC3 inh 1.1 and PvdQ acylase -12.4.
Screening O=S(=O)(N/N=C1/CC(c2ccccc2)Oc2ccccc21)c1ccccc1 (stereo not given) returned F508del corr 0.8, rRNA inh HTS -12.5*, ARNT-TACC3 inh -2.0, PvdQ acylase -8.7 and ERAP1 HTS inh 2.6.
Screening Clc1cccc(CN2CCN(Cc3nc(CCc4ccccc4)no3)CC2)c1 returned F508del corr -1.1, rRNA inh HTS -31.5*, ARNT-TACC3 inh 1.6, PvdQ acylase -18.0 and ERAP1 HTS inh -4.0.
`C[C@@H]1CN([C@H](C)CO)C(=O)CCCn2nncc2CO[C@H]1CN(C)C(=O)Nc1ccc(C(F)(F)F)cc1` gave F508del corr -3.1, rRNA inh HTS -54.4, ARNT-TACC3 inh -6.5 and ERAP1 HTS inh -2.0.
CCOC(=O)c1sc(/S(C)=N\S(=O)(=O)c2cccc(Cl)c2)c2c1CCC=C2 (stereo not given) was read as F508del corr 1.8, rRNA inh HTS -19.1*, ARNT-TACC3 inh 0.1, PvdQ acylase -5.1 and ERAP1 HTS inh 3.3.
O=C(O)c1ccccc1C(=O)Nc1nccs1 was read as ARNT-TACC3 inh -3.7 and PvdQ acylase -5.0.
For O=C1N/C(=N\S(=O)(=O)Cc2ccccc2)S/C1=C/c1cc([N+](=O)[O-])ccc1O the results were F508del corr -0.7, rRNA inh HTS -20.0*, ARNT-TACC3 inh -6.8, PvdQ acylase 7.0 and ERAP1 HTS inh 12.6.
For S=c1[nH]nc(-c2ccccn2)n1/N=C/c1ccc(-c2ccccc2Cl)o1 the results were F508del corr 2.0, rRNA inh HTS -2.6, ARNT-TACC3 inh 55.8*, PvdQ acylase 8.9 and ERAP1 HTS inh 0.9.
COc1ccccc1/C=C/C(=O)Nc1nc(N)n(-c2ccccc2)n1 was read as rRNA inh HTS -25.4*, ARNT-TACC3 inh 0.8, PvdQ acylase -3.3 and ERAP1 HTS inh 1.0.
Cc1cc2nc(/C=C/c3cccnc3)[nH]c2cc1C was read as F508del corr 2.1, rRNA inh HTS -27.8*, ARNT-TACC3 inh 5.1, PvdQ acylase -101.0 and ERAP1 HTS inh -35.8.
CCOC(=O)c1ccc(NC(=S)NCCCn2ccnc2)cc1 was read as F508del corr -2.8, rRNA inh HTS -6.8, ARNT-TACC3 inh 34.8*, PvdQ acylase 6.1 and ERAP1 HTS inh -2.8.
`Cc1csc2c(N3CCN(C(=S)Nc4ccc(F)cc4F)CC3)ncnc12` gave rRNA inh HTS -26.5*, ARNT-TACC3 inh 0.8, PvdQ acylase -13.5 and ERAP1 HTS inh 0.6.
O=C(c1ccc(F)cc1F)N1CCCC(c2nc(-c3ccc(F)cc3)no2)C1 (stereo not given) was read as F508del corr 0.9, rRNA inh HTS -21.5*, ARNT-TACC3 inh -0.8, PvdQ acylase 5.5 and ERAP1 HTS inh 0.5.
`C[C@H](CO)N1C[C@H](C)[C@H](CN(C)C(=O)Nc2cccc3ccccc23)Oc2c(NC(=O)C3CCCCC3)cccc2C1=O` gave F508del corr -0.3, rRNA inh HTS -0.5, ARNT-TACC3 inh -0.5 and ERAP1 HTS inh 1.7.
COc1cccc(C#Cc2ccc([C@H]3[C@@H](CO)N4C(=O)CN(C(=O)c5ccccc5)C[C@H]34)cc2)c1 was read as F508del corr 1.6, rRNA inh HTS 3.2 and ERAP1 HTS inh -0.2.
`CC(=O)N(C)c1cc([N+](=O)[O-])ccc1OCc1ccccc1` gave F508del corr 1.6, rRNA inh HTS -14.8, ARNT-TACC3 inh -4.0, PvdQ acylase -1.1 and ERAP1 HTS inh 7.3.
